Compound activity (PubChem)
Shiga toxin inh: A qHTS for Small Molecule Inhibitors of Shiga Toxin. 290,000 compounds, 9.2% hits. Vero cells, Shiga toxin protein synthesis inhibition reporter. inhibition, % at 38.7 µM; in the data active = inhibition mostly above about 28%, no sharp cut-off; inactive = mostly below about 43%
RE007 growth inh: qHTS Assay for Inhibitors of the HIV-1 protein Vpr. S. pombe RE007 Vpr strain, BacTiter-Glo ATP luminescence, 24 h. Potency, µM (titrated, usually from 92.2 µM), most hits filed as inhibitors. 360,000 compounds, 0.21% hits. AID 651644, 2012; active = well fitted falling curve with a large enough effect; inconclusive = small, poorly fitted or top-dose-only effect; inactive = no such curve, though single readings can be large or run the other way; note: nearly all actives have a fitted effect of over 50% in size
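Fission yeast RE007 carrying one integrated HIV-1 vpr copy, seeded at OD 0.01 in PMG+AL medium with 23 nL pinned compound. Grown 24 h at 30 degrees; viability read by BacTiter-Glo luminescence after 5 min.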
Cycloheximide cs: Cycloheximide Counterscreen for Small Molecule Inhibitors of Shiga Toxin; cell reporter, cycloheximide protein synthesis inhibition counterscreen; max response, %; 300,000 compounds, 12% hits; AID 2314, 2010; in the data active = max response mostly above about 13%, no sharp cut-off; inactive = mostly below about 14%; note: read at 38.3 µM for the half of the compounds with a filed dose
Giardia FBPA inh: qHTS Assay for Inhibitors of Fructose-1,6-bisphosphate Aldolase from Giardia Lamblia; A8B2U2; purified Giardia FBPA; Potency, µM (doses to about 59.6 µM), actives largely listed as inhibitors; 290,000 compounds, 0.71% hits; AID 2451, 2010; note: nearly all actives have a fitted effect of over 55% in size
Target sequence (A8B2U2 whole entry, looked up): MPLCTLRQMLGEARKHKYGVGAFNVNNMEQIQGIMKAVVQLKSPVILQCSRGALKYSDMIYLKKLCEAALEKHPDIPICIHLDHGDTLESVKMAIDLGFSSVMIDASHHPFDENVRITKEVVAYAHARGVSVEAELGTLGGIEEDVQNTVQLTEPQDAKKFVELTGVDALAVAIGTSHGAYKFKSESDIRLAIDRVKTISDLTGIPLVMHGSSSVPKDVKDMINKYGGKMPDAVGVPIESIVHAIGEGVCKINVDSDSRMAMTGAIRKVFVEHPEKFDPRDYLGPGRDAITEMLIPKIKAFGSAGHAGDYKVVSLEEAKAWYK
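40 nM FBPA preincubated 10 min at RT with compound (up to 57.5 uM final), then substrate plus GAPDH/TPI/NAD/arsenate coupling and diaphorase/resazurin added. Fluorescence read after 20 min at RT, 525/598 nm.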
TbPYK inhibitor: qHTS of Trypanosoma Brucei Inhibitors; AID 624173, 2012; pyruvate kinase (Trypanosoma brucei), Q57TT1; TbPYK enzyme, Kinase-Glo Plus ATP luminescence, 45 min; 410,000 compounds, 0.12% hits; Potency, µM (series often up to 76.8 µM), most hits filed as inhibitors; note: nearly all actives have a fitted effect of over 50% in size
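Readout: single end-point luminescence (Kinase-Glo Plus, 10 min). Reaction conditions were TbPYK/substrate plus 130 uM ADP, 45 min at RT, pH 7.2 TEA buffer. No-enzyme wells served as controls, and data were normalized before concentration-response fitting.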
LmPK inhibitor: qHTS Assay for Inhibitors of Leishmania Mexicana Pyruvate Kinase (LmPK). Q27686. purified LmPK, Kinase-Glo ATP luminescence, 1 h. Potency, µM (doses to about 57.5 µM), hits mostly inhibitors. 290,000 compounds, 0.37% hits
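Purified LmPK (0.1 nM) converted ADP (0.1 mM) to ATP with PEP (0.5 mM) in imidazole buffer pH 7.2 with KCl and MgCl2, 1 h at room temperature. ATP was read by Kinase-Glo luminescence; data normalized to uninhibited and no-enzyme controls.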
Hits are given with their value; 0 = inactive; ? = inconclusive; - = no result shown; [ ] = dose if it differs, or a comment. This excerpt belongs to a sample that is enriched for hits. Unless noted, calls come from the whole dose curve; as a rule, active = well fitted curve in the direction sought with a large enough effect; inconclusive = small, poorly fitted or top-dose-only effect, or another doubt; inactive = no such curve, though single readings can be large; an effect the other way counts as inactive or inconclusive.

SMILES	Shiga toxin inh	RE007 growth inh	Cycloheximide cs	Giardia FBPA inh	TbPYK inhibitor	LmPK inhibitor
CCN1CCN(c2ccc(N=Cc3ccc(O)cc3O)cc2)CC1	0	0	0	0	0	0
O=C(Nc1cccnc1)c1cc2c(s1)-c1ccccc1OC2	54	0	43	0	0	0
CC(C)(C)c1ccc(OCCCC(=O)N2CCOCC2)cc1	55	0	40	0	0	0
Cc1ccc(N2C(=O)SC(N(CC(=O)O)c3cccc(C)c3)C2=O)cc1 (centres undefined)	98.1	0	43.6	0	0	0
Cc1ccc(C(=O)N/N=C/c2ccc(-c3ccccc3[N+](=O)[O-])o2)cn1	0	0	19	?	0	0
COc1ccc(-c2ccc(F)cc2)cc1C1C2C=CCC(C)C2C(=O)N1Cc1ccccc1 (centres undefined)	0	-	0	0	-	-
CC(=O)NCCCS(=O)(=O)O	-	-	-	-	0	-
O=C(c1cccc([N+](=O)[O-])c1)c1cc2ccccc2o1	0	0	0	0	0	0
CC(=O)/C(=C/N(C)C)C(=O)Nc1ccc(Cl)cc1Cl	0	0	0	0	0	0
C=CCOC(=O)N[C@@H](c1ccc(Br)cc1)C(C(C)=O)C(C)=O	-	-	-	0	-	-
C=CCn1c(-c2cccc(OC)c2)nc2nc3ccccc3nc21	0	0[3.69 µM]	32	0	-	0
Cc1ccc(C(=O)Cn2nnc(-c3ccccc3)n2)cc1	82	0	0	0	0	0
COc1ccc(-n2nc(C(=O)N(C)c3cc(Cl)ccc3OC)c3c4ccccc4n(C)c3c2=O)cc1	-	-	-	-	0	-
COC(=O)[C@@]1(Cc2ccc(OC)cc2)[C@H]2c3cc(C(=O)N(C)C)n(Cc4ccc(C)o4)c3C[C@H]2CN1C(=O)c1ccccc1	-	-	-	0	-	-
COC(=O)Cc1csc(NCc2ccccc2)n1	0	0	0	0	0	0
NC(=O)c1ccccc1NCC(=O)c1ccc(Cl)cc1	0	0	0	0	0	0
CCCOc1ccc(NC(=O)CC2C(=O)N(c3cccc(OC)c3)C(=O)N2Cc2cccs2)cc1 (centres undefined)	-	-	-	-	0	-
O=[N+]([O-])c1cccc(-c2nc(-c3ccncc3)no2)c1	0	?	0	0	0	0
CN(C(=O)CSc1nc2ncccc2o1)c1ccc(F)cc1	-	-	-	-	0	-
O=C(NC(=S)NCc1nc2ccccc2[nH]1)c1ccc(F)cc1	0	0	28.1	0	0	0
CCCCCOc1ccc(Cn2ccnc2)cc1[N+](=O)[O-]	63.9	0	0	0	0	0
CO[C@H]1COC(=O)CCC[C@H](C)[C@H](OC)COC(=O)C/C=C\[C@@H]1C	-	-	-	0[12.9 µM]	-	-
Cc1c(C(=O)NCc2cccs2)oc2ccc(Br)cc12	0	0	29.9	0	0	0
CCOc1ccc(CCNC(=O)c2cccc(-n3c(C)nc4cccnc43)c2C)cc1	-	-	-	-	0[15.4 µM]	-
COc1ccc(-c2cccc(C(=O)NCC(=O)O)c2)cc1	35.5	0	23.3	0	0	0
SMILES	Shiga toxin inh	RE007 growth inh	Cycloheximide cs	Giardia FBPA inh	TbPYK inhibitor	LmPK inhibitor
Cc1ccc(C(=O)NNC(=O)Cc2cccs2)cc1	0	0	20	0	0	0
CCCCN1C(=O)C(=O)N(CC(=O)N2N=C3/C(=C/c4ccco4)CCCC3C2c2ccco2)C1=O (centres undefined)	49.4	0	20.4	0	0	0
COc1ccc(NC(=O)c2cc3cccc(OC)c3oc2=Nc2ccc(C(=O)O)cc2)cc1OC	0	0	0	0	0	0
O=C(NCc1cccs1)C1CC(c2ccc(Cl)cc2)=NO1 (centres undefined)	0	0	13	0	0	0
CCOC(=O)c1c(C)[nH]c(-c2csc(C)n2)c1C	62	0	33	0	0	0
CCOC(=O)c1c(C)[nH]c(C)c1S(=O)(=O)N1CCC(C(=O)Nc2ccc(OC)c(OC)c2)CC1	-	-	-	-	0	-
O=C(OCc1nnc(-c2ccccc2)o1)c1cc2ccccc2cc1O	0	0	0	0	0	0
COc1ccccc1OC(=O)c1ccc2nsnc2c1	0	0	9.9	0	0	0
O=C(Nc1c(Cl)cc(Cl)cc1C(=O)NCCN1CCOCC1)c1ccc(Cl)cc1Cl	0	0	0	0	0	0
O=C(NC1CCCCCC1)c1cc2ccccc2oc1=O	43.3	0	42.6	0	0	0
COc1cc(OC)c2c(C)c(CC(=O)NCCc3ccccc3OC)c(=O)oc2c1	-	-	-	-	0	-
COc1ccccc1Nc1nc(-c2sc(NC(=O)c3ccccc3)nc2C)cs1	0	0	0	0	0	0
COc1ccc(CNC(=O)CSCc2nc(-c3ccccc3C)oc2C)cc1	-	-	-	-	0	-
COc1ccc(/C=N/NC(=O)c2ccn[nH]2)cc1COc1ccc(F)cc1	0	0	20.6	0	0	0
O=NN(CCCl)C(=O)NC1CCCCC1	-	-	-	-	0	-
CC(=O)c1sc(Nc2ccc(Oc3ccccc3)cc2)nc1C	-	0	-	-	0	-
COC(=O)CN=Cc1c(C)[nH]n(-c2ccccc2)c1=O	0	0	0	0	0	0
COc1cccc(NCc2cc(=O)oc3cc(-c4ccccc4)c(O)cc23)c1	62	0	27	0	0	0
Cc1cc(C)n2cc(CSc3ccc(Br)cc3)nc2n1	31	0	26	0	0	0
O=C(/C=C/c1ccco1)NCCc1ccccc1	81	0	47	0	0	0
CCCCn1nnnc1SCC(=O)c1ccc(C)c(C)c1	0	?	38	0	0	0
CCOc1ccc2nc(/N=C/c3c(C)[nH]n(-c4ccc(C)cc4)c3=O)sc2c1	0	13µM	33	0	0	14µM
O=C(NCCc1ccccc1)c1ccccc1C(=O)NCCc1ccccc1	-	0	-	-	0	-
COc1cccc(-n2cc(C(=O)Nc3cc(C)c(Cl)cc3OC)c3ccccc3c2=O)c1	-	-	-	-	0	-
COc1ccc(-n2cnc3cc([N+](=O)[O-])ccc32)cc1	0	0	0	0	0	0
SMILES	Shiga toxin inh	RE007 growth inh	Cycloheximide cs	Giardia FBPA inh	TbPYK inhibitor	LmPK inhibitor
O=S(=O)(Nc1ccc2oc(-c3ccccc3)nc2c1)c1ccccc1	0	0	31	0	0	0
N/C(=N\OC(=O)CCCc1ccccc1)c1ccccc1	0	0	31	-	0	0
Fc1ccc(N2CCN(c3cnc4ccccc4n3)CC2)cc1	91	0	49	0	0	0
O=c1sc(N2CCN(c3ccccc3F)CC2)nc2ccsc12	56.5	0	36.8	0	0	0
Cn1c(SCc2ccccc2F)nc2cccnc21	117	0	28	0	0	0
Cc1c(OCc2ccc([N+](=O)[O-])cc2)ccc2c3c(c(=O)oc12)CCC3	0	0	31	0	0	0
O=C(O)C[C@@H]1C(=O)O[C@@H]2C(COC(=O)c3cc(O)c(O)c(O)c3)O[C@@H](OC(=O)c3cc(O)c(O)c(O)c3)[C@@H](OC(=O)c3cc(O)c(O)c4c3[C@H]1[C@H](O)C(=O)O4)[C@H]2OC(=O)c1cc(O)c(O)c(O)c1 (some centres undefined)	0	-	0	4µM	-	0
CC1CCC(NC(=O)c2ccc3snnc3c2)CC1 (centres undefined)	50.3	0	40.8	0	0	0
Cc1ccc(NC(=O)CCNS(=O)(=O)c2cccs2)cc1F	70	0	26	0	0	0
Cc1nc2ccccc2c(=O)n1/N=C/c1ccc(N(C)C)cc1	0	0	26	0	0	0
COC(=O)c1ccc2nc(NC(=O)C(C)(C)C)sc2c1	0	0	0	0	0	0[11.5 µM]
CCOc1ccccc1OCCCC(=O)Nc1nc2ccccc2[nH]1	0	0	0	0	0	0
